# From PubChem BioAssay (EPA / NIEHS)
# Inconclusive results are not listed. Some compounds were tested as several samples or in several runs, with calls that do not always agree. Active and inactive are the calls of the source. Rule for the calls: active = hit-call score of the fitted dose curve at least 0.9, where 1 is the maximum; inconclusive = response in the unintended direction; inactive = score below 0.9.
# Assays:
# [1] = ATG_XTT_Cytotoxicity: Cytotoxicity Assessment in the Attagene TRANS-FACTORIAL HepG2 Assay (AID 2283584);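 for AC50: XTT signal for cell number as viability in transfected HepG2 cells; cells exposed to compound for 24 h before reading; active means loss of viability signal versus DMSO baseline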
# How it was run: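 Transfect HepG2 with GAL4-UAS reporter units, dose compound, incubate 24 h, then measure viable cell number by XTT. Fit concentration response against DMSO baseline.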
# [2] = TOX21_p53_BLA_p2_viability: Viability Assessment in the Tox21 HCT-116 p53 Agonism Beta-lactamase Assay, Phase 2 (AID 2283591);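 note: compound exposure lasted 16 h at 37 °C; actives lower the ATP signal meaning cytotoxicity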
# How it was run: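 Cytotoxicity readout: CellTiter-Glo ATP luminescence, 30 min at room temperature, after the beta-lactamase read. Cells were HCT116 exposed 16 h at 37C to compounds pin-transferred at 217-fold dilution from DMSO stocks.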
# [3] = target: Cellular tumor antigen p53 (Homo sapiens) (UniProt P04637); test: TOX21_p53_BLA_p2_ratio: Tox21 HCT-116 p53 Agonism Beta-lactamase Assay, Ratio, Phase 2 (AID 2283592)
# How it was run: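 Cleaved-to-uncleaved substrate ratio (460 vs 530 nm) measured in HCT116 cells with an inducible beta-lactamase reporter linked to p53 activity. Compounds incubated 16 h at 37C before 2 h room-temperature CCF4-AM loading.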
# [4] = TOX21_p53_BLA_p3_viability: Viability Assessment in the Tox21 HCT-116 p53 Agonism Beta-lactamase Assay, Phase 3 (AID 2283593);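 note: cells exposed to compound for 16 h before reading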
# How it was run: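 Cellular ATP was quantified by CellTiter-Glo luminescence, read after 30 min at room temperature. Beforehand, HCT116 cells (4000/well) received compound 5 h post-seeding, 217-fold diluted from DMSO, then incubated 16 h at 37C.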
# [5] = target: Cellular tumor antigen p53 (Homo sapiens) (UniProt P04637); test: TOX21_p53_BLA_p3_ratio: Tox21 HCT-116 p53 Agonism Beta-lactamase Assay, Ratio, Phase 3 (AID 2283596)
# How it was run: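 Cells were seeded at 4000/well, rested 5 h at 37C, then dosed with DMSO compound solutions (217-fold dilution) for 16 h. CCF4-AM substrate was loaded for 2 h at room temperature, and the 460/530 nm emission ratio was fitted for gain of signal versus DMSO.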
# [6] = TOX21_p53_BLA_p4_viability: Viability Assessment in the Tox21 HCT-116 p53 Agonism Beta-lactamase Assay, Phase 4 (AID 2283597);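 note: hits lower the luminescence signal meaning cytotoxicity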
# How it was run: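 Viability is taken as cellular ATP: after 16 h compound exposure of HCT116 cells and a 2 h room-temperature CCF4-AM substrate step, CellTiter-Glo reagent is added and luminescence is measured 30 min later.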
# [7] = target: Cellular tumor antigen p53 (Homo sapiens) (UniProt P04637); test: TOX21_p53_BLA_p5_ratio: Tox21 HCT-116 p53 Agonism Beta-lactamase Assay, Ratio, Phase 5 (AID 2283599)
# How it was run: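 Beta-lactamase reporter ratio (blue 460 nm over green 530 nm, 405 nm excitation) after 2 h CCF4-AM loading, in HCT-116 cells exposed 16 h at 37 C to compounds pinned at 217-fold dilution. Increases relative to DMSO baseline scored.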
# [8] = tested on: Thyroperoxidase (TPO), gene 54314; test: CCTE_Simmons_AUR_rTPO: CCTE's Amplex UltraRed Assay for Thyroperoxidase (TPO) Inhibition, Simmons Lab (AID 2283662);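 note: potency for loss of signal meaning inhibition of peroxidase activity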
# How it was run: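 Rat thyroid microsomes (5 ug protein) were incubated with test compound (8 concentrations, 5 nM–87.5 uM final, 0.5% DMSO), 25 uM Amplex UltraRed and 300 uM H2O2 in 200 mM phosphate buffer for 30 min at 37C in the dark; fluorescence read at 544/590 nm.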
# [9] = target: Cellular tumor antigen p53 (Homo sapiens) (UniProt P04637); test: TOX21_p53_BLA_p4_ratio: Tox21 HCT-116 p53 Agonism Beta-lactamase Assay, Ratio, Phase 4 (AID 2283601)
# How it was run: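 Signal is the blue/green (460nm/530nm) ratio of cleaved versus uncleaved CCF4-AM substrate, read after 2 h substrate loading. Cells were HCT116 carrying the p53-responsive beta-lactamase reporter, dosed 16 h at 37C, 5% CO2; CellTiter-Glo measured in parallel.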
# Sequence of Cellular tumor antigen p53 (Homo sapiens) (P04637 whole entry, looked up): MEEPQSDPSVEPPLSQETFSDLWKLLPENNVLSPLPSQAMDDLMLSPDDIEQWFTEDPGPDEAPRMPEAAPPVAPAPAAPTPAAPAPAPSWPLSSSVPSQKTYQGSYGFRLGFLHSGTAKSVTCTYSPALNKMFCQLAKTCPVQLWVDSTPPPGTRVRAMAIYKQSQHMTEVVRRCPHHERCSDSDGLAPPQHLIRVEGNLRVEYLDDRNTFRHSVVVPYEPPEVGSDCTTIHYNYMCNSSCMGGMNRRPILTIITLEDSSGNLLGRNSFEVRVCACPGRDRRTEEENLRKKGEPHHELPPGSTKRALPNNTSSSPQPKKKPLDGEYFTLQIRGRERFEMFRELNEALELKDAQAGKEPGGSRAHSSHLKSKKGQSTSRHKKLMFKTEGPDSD
smiles,measurement,setting,value
CCCCCCCC/C=C\CCCCCCCC(=O)N(C)CC(=O)O,AC50,[1],128 µM (active)
same,AC50,[2],37.1 µM (active)
same,AC50,[3],51.5 µM (active)
same,AC50,[4],45.1 µM (active)
same,AC50,[5],81.1 µM (active)
same,AC50,[6],83.3 µM (active)
same,AC50,[7],79.6 µM (active)
same,AC50,[8],16.4 µM (active)
C[C@]12CC[C@H]3C(=CCc4cc(O)ccc43)[C@@H]1CCC2=O,outcome,[1],inactive
same,outcome,[2],inactive
same,outcome,[3],inactive
same,outcome,[4],inactive
same,outcome,[5],inactive
same,AC50,[6],15.8 µM (active)
same,outcome,[7],inactive
same,AC50,[8],13.9 µM (active)
CO[Si](CCCOCC1CO1)(OC)OC (stereo unspecified),outcome,[1],inactive
same,outcome,[2],inactive
same,AC50,[3],86.5 µM (active)
same,outcome,[4],inactive
same,outcome,[5],inactive
same,outcome,[6],inactive
same,outcome,[7],inactive
CN1CN(C)CN(C)C1,outcome,[1],inactive
CCCCCCCCCCCC(=O)Cl,outcome,[1],inactive
Cc1cc(O)c(C(C)(C)C)cc1C(C)(C)C,outcome,[1],inactive
same,AC50,[2],40.6 µM (active)
same,AC50,[3],70.8 µM (active)
same,AC50,[4],87 µM (active)
same,AC50,[5],87.3 µM (active)
same,AC50,[6],30.9 µM (active)
same,AC50,[7],57.2 µM (active)
CC(C)CCCC(C)CCO (stereo unspecified),outcome,[1],inactive
same,outcome,[2],inactive
same,outcome,[3],inactive
same,outcome,[4],inactive
same,outcome,[7],inactive
same,outcome,[9],inactive
C=CCOC(=O)CC(C)C,outcome,[1],inactive
same,outcome,[2],inactive
same,outcome,[3],inactive
same,outcome,[4],inactive
same,outcome,[6],inactive
same,outcome,[7],inactive
CCC(Cc1c(I)cc(I)c(N)c1I)C(=O)O (stereo unspecified),outcome,[1],inactive
same,outcome,[2],inactive
same,outcome,[3],inactive
same,outcome,[4],inactive
same,outcome,[5],inactive
same,AC50,[6],69.9 µM (active)
same,outcome,[6],inactive
same,outcome,[7],inactive
CCCCC(CC)COC(=O)c1ccc(N(C)C)cc1 (stereo unspecified),outcome,[1],inactive
same,outcome,[2],inactive
same,outcome,[3],inactive
same,outcome,[4],inactive
same,outcome,[5],inactive
same,outcome,[6],inactive
same,outcome,[7],inactive
OCCCCl,outcome,[1],inactive
Cc1cccc(C)n1,outcome,[1],inactive
